Results reported in PubChem BioAssay AID720560 (Broad Institute, 2013).
Potency and affinity values are given separately. Results filed as inconclusive are left out. The source made the active and inactive calls.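 How the source made its calls: active means signal drop whose fitted half-maximal concentration is at most twice the top valid dose; inconclusive means flat moderate drop between 30 and 70 percent, or an unreliable fit; inactive means the rest.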

Test: hypoxia HIF reporter signal reduction – HeLa cells, luminescence, dry powder samples, 2158-08, ARNT-TACC3 inhibitor project, dose response (AID 720560)
Details: HeLa 3xHRE-luciferase reporter; series mostly up to 60 µM

outcome, inactive:
CC1CCN(S(=O)(=O)c2ccc(C(=O)Nc3nnc(-c4ccno4)o3)cc2)CC1, O=C(CSc1ccc(-c2ccccn2)nn1)NC1CCCCC1, O=C(CSc1ccc(-c2ccccn2)nn1)Nc1ccccc1, CC1CCN(S(=O)(=O)c2ccc(C(=O)Nc3nnc(-c4ccccn4)o3)cc2)CC1, C=CC1=C(C(=O)O)N2C(=O)[C@@H](NC(=O)/C(=N\O)c3csc(N)n3)[C@H]2SC1 (stereo in doubt), O=C(Nc1nnc(C2=COCCO2)o1)c1ccc(S(=O)(=O)N2CCCCC2)cc1, O=C(CSc1ccc(-c2ccccn2)nn1)N1CCCC1, Cc1c(C(=O)N(C)C)sc2nc(-c3ccccn3)[nH]c(=O)c12, Cc1nnc(NC(=O)c2ccc(S(=O)(=O)N3CCCCC3)cc2)o1, Cc1ccc(C(=O)Nc2nc(-c3ccccn3)cs2)cc1S(=O)(=O)N1CCOCC1
